# Assay results: paper PMC7862700, “An all-to-all approach to the identification of sequence-specific readers for epigenetic DNA modifications on cytosine”
# Tests used:
# Experiment in all cases: DAPPL (digital affinity profiling via proximity ligation, sequencing); 10 mM Tris-HCl pH 7.5, 50 mM NaCl, 1 mM DTT, 4% glycerol, room temperature, 30 min; GST-TFs on glutathione beads, 16-mer random dsDNA library, 0.1% formaldehyde crosslink after washing; high values mean tight binding
# FLI1 = biological target: T1, FLI1 (Homo sapiens, UniProt Q01543 1-452); details: protein: recombinant; tags: N-terminal GST; dsDNA, one strand shown
# T1 sequence: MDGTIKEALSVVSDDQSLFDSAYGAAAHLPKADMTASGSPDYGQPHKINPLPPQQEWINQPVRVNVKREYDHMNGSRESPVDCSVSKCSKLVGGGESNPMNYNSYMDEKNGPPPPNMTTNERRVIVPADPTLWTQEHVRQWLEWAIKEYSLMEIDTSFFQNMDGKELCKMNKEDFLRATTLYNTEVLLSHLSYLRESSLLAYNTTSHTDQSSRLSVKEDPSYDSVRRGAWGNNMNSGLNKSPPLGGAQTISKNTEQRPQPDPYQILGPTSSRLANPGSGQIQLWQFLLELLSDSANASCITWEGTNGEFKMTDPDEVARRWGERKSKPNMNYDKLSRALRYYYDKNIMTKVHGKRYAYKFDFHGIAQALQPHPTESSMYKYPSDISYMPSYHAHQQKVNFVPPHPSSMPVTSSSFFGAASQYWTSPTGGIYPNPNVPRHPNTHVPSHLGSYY
# Procedure, shortened: (§1)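 The binding signal reported is, for every hexamer, its read frequency for a factor over its read frequency for the tag-only sample. Reads came from pools of yeast-expressed, GST-fused human transcription factors on glutathione beads, barcoded with DNA and mixed with that sample, which were incubated with 200 nmole of a random double-stranded 16-mer DNA library in Tris/NaCl/DTT/glycerol buffer at room temperature for 30 min. After washing, the pools were crosslinked with 0.1% formaldehyde, proximity-ligated with BsaI/T4 ligase for 1 h at 37 °C, PCR-amplified and sequenced on an Illumina NextSeq500.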
# ELK1 = biological target: T2, ELK1 (Homo sapiens, UniProt P19419 1-428); details: protein: recombinant; tags: N-terminal GST; dsDNA, one strand shown
# T2 sequence: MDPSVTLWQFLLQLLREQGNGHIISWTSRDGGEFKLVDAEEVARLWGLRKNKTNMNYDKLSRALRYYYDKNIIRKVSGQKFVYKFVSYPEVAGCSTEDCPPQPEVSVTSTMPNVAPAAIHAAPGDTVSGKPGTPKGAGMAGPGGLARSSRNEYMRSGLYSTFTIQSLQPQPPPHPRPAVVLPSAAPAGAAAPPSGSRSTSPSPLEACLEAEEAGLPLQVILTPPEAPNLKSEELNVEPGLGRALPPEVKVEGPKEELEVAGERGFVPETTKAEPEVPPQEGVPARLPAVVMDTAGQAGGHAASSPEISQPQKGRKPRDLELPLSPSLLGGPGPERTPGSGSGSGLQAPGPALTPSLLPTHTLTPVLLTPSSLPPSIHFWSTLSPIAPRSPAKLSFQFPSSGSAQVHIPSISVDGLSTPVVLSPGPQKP
# Procedure, shortened: as §1
# GABPA = biological target: T3, GABPA (Homo sapiens, UniProt Q06546 1-454); details: protein: recombinant; tags: N-terminal GST; dsDNA, one strand shown
# T3 sequence: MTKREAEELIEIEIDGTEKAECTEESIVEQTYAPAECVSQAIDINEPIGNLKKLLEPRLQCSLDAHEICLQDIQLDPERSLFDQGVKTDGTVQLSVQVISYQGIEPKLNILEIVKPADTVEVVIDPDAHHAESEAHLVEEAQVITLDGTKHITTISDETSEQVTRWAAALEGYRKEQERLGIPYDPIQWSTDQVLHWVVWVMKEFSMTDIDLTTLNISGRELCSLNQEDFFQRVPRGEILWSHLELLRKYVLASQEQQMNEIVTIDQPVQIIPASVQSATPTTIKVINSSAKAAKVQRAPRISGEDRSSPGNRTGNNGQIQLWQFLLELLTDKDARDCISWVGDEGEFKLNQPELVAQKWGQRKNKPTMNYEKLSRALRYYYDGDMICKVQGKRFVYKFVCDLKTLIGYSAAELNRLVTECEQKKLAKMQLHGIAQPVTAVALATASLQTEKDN
# Procedure, shortened: as §1
# ERG = biological target: T4, ERG (Homo sapiens, UniProt P11308 1-479); details: protein: recombinant; tags: N-terminal GST; dsDNA, one strand shown
# T4 sequence: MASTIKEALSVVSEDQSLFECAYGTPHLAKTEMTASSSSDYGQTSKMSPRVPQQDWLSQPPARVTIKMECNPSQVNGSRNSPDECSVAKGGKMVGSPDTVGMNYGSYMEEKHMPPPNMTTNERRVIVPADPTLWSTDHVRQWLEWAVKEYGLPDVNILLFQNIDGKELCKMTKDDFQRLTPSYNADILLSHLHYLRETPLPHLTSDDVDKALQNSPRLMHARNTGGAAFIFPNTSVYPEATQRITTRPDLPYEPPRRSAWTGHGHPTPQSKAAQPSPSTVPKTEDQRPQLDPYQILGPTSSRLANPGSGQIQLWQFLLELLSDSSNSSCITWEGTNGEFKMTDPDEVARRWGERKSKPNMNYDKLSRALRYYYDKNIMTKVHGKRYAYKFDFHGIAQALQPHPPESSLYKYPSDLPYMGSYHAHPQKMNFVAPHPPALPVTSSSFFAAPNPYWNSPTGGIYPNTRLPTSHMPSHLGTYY
# Procedure, shortened: as §1
# ELF1 = ELF1 (Homo sapiens, UniProt P32519 1-619); details: protein: recombinant; tags: N-terminal GST; dsDNA, one strand shown
# Procedure, shortened: as §1
# EHF = biological target: T5, EHF (Homo sapiens, UniProt Q9NZC4 1-300); details: protein: recombinant; tags: N-terminal GST; dsDNA, one strand shown
# T5 sequence: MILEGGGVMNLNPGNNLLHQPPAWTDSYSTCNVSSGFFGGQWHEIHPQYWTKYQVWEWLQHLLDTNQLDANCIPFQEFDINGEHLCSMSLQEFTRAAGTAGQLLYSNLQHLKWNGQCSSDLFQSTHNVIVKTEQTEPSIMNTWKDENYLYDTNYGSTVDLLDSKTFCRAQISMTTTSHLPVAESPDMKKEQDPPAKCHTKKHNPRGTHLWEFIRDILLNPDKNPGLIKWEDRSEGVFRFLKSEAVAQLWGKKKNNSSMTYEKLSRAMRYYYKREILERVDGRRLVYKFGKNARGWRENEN
# Procedure, shortened: as §1
# SPI1 = SPI1 (Homo sapiens, UniProt P17947 1-270); details: protein: recombinant; tags: N-terminal GST; dsDNA, one strand shown
# Procedure, shortened: as §1
# SPIB = SPIB (Homo sapiens, UniProt Q01892 1-262); details: protein: recombinant; tags: N-terminal GST; dsDNA, one strand shown
# Procedure, shortened: as §1
# ELK3 = biological target: T6, ELK3 (Homo sapiens, UniProt P41970 1-407); details: protein: recombinant; tags: N-terminal GST; dsDNA, one strand shown
# T6 sequence: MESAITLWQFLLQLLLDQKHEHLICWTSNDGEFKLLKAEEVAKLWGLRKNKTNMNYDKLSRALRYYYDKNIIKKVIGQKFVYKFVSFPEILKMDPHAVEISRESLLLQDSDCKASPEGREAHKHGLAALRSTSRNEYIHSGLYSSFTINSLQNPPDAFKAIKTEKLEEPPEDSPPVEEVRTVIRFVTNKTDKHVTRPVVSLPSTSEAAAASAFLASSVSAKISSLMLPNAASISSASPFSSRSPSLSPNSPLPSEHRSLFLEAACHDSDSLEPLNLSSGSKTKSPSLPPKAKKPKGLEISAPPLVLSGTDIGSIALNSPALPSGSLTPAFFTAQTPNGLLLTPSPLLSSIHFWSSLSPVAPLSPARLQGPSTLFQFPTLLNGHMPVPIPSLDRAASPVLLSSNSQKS
# Procedure, shortened: as §1
# FEV = biological target: T7, FEV (Homo sapiens, UniProt Q99581 1-238); details: protein: recombinant; tags: N-terminal GST; dsDNA, one strand shown
# T7 sequence: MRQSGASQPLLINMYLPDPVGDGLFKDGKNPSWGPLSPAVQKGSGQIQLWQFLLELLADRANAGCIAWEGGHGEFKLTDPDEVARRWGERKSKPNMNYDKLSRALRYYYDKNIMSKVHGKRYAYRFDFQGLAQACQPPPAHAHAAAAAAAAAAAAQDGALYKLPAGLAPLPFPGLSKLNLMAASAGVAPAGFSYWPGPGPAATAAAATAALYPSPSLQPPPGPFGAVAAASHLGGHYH
# Procedure, shortened: as §1
# ETV5 = ETV5 (Homo sapiens, UniProt P41161 1-510); details: protein: recombinant; tags: N-terminal GST; dsDNA, one strand shown
# Procedure, shortened: as §1
# HSF1 = HSF1 (Homo sapiens, UniProt Q00613 1-529); details: protein: recombinant; tags: N-terminal GST; chain copies: 3; dsDNA, one strand shown
# Procedure, shortened: as §1
# SPIC = biological target: T8, SPIC (Homo sapiens, UniProt Q8N5J4 1-248); details: protein: recombinant; tags: N-terminal GST; dsDNA, one strand shown
# T8 sequence: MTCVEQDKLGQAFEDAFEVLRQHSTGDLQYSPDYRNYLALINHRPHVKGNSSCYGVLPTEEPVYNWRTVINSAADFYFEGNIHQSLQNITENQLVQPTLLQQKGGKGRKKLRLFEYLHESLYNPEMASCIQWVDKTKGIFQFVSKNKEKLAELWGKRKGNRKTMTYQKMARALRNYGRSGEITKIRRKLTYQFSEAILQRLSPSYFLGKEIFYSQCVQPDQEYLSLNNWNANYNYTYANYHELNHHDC
# Procedure, shortened: as §1
# ELF4 = ELF4 (Homo sapiens, UniProt Q99607 1-663); details: protein: recombinant; tags: N-terminal GST; dsDNA, one strand shown
# Procedure, shortened: as §1
# ELK4 = biological target: T9, ELK4 (Homo sapiens, UniProt P28324-2 1-405); details: protein: recombinant; tags: N-terminal GST; dsDNA, one strand shown
# T9 sequence: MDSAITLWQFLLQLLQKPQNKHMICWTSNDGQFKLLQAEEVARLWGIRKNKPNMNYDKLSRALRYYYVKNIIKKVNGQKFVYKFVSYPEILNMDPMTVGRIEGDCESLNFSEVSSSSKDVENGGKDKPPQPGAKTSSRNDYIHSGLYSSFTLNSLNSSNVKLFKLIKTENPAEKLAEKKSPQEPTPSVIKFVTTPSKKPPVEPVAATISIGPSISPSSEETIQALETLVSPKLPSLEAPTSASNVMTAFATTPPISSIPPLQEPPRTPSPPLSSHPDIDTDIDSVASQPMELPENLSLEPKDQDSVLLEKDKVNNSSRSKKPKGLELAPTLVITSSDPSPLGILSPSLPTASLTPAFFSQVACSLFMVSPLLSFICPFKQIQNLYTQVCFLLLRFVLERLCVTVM
# Procedure, shortened: as §1
# ETV2 = biological target: T10, ETV2 (Homo sapiens, UniProt O00321 1-342); details: protein: recombinant; tags: N-terminal GST; dsDNA, one strand shown
# T10 sequence: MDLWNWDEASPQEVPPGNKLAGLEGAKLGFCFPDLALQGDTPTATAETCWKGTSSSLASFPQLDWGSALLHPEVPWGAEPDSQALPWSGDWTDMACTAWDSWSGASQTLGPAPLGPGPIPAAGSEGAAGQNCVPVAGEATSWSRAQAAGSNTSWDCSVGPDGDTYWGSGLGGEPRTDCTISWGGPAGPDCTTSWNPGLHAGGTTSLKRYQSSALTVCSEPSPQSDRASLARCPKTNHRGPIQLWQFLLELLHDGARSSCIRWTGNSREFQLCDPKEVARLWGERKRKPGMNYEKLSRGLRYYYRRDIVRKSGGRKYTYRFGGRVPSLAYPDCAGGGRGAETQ
# Procedure, shortened: as §1
# ELF3 = biological target: T11, ELF3 (Homo sapiens, UniProt P78545 1-371); details: protein: recombinant; tags: N-terminal GST; dsDNA, one strand shown
# T11 sequence: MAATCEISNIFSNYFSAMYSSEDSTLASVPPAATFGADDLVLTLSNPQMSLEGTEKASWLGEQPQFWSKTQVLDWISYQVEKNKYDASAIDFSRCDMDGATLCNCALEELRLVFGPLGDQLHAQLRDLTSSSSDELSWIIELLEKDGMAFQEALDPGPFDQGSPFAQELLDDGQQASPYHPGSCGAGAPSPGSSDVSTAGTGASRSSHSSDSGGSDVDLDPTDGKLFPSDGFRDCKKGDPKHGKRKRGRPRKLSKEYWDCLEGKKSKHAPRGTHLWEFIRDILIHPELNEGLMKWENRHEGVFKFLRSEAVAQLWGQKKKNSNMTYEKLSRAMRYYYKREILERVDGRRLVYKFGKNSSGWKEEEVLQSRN
# Procedure, shortened: as §1
# CRX = CRX (Homo sapiens, UniProt O43186 1-299); details: protein: recombinant; tags: N-terminal GST; dsDNA, one strand shown
# Procedure, shortened: as §1
# ETV1 = ETV1 (Homo sapiens, UniProt P50549 1-477); details: protein: recombinant; tags: N-terminal GST; dsDNA, one strand shown
# Procedure, shortened: as §1
# Chain of ELF1 (P32519 whole entry): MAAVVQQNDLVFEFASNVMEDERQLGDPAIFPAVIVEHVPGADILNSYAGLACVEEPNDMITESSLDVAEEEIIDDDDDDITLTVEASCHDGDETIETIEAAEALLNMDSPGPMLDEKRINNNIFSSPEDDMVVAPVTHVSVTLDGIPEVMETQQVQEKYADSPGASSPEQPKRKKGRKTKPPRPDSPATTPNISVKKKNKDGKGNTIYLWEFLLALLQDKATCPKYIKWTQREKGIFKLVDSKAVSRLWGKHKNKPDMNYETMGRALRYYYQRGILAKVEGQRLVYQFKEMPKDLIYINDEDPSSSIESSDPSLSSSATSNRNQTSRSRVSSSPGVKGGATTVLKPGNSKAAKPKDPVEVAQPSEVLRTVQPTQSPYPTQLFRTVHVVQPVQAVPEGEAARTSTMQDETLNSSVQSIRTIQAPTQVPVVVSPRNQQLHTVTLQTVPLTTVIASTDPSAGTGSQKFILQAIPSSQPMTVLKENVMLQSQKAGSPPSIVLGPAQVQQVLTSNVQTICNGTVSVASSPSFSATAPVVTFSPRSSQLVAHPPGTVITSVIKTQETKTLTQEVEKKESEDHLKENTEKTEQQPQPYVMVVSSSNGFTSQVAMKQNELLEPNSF
# Chain of ETV5 (P41161 whole entry): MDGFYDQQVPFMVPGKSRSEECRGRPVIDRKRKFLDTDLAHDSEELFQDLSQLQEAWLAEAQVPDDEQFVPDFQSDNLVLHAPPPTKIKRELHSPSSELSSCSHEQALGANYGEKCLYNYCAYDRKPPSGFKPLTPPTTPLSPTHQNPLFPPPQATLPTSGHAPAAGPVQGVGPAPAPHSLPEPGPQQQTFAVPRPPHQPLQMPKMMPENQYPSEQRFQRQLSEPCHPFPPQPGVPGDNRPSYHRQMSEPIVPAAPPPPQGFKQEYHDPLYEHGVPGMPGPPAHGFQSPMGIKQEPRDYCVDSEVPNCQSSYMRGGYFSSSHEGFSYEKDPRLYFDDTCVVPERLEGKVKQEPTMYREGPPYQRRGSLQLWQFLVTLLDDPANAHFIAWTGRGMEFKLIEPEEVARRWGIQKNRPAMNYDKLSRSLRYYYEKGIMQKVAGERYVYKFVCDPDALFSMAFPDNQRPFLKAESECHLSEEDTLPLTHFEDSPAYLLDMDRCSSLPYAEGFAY
# Chain of CRX (O43186 whole entry): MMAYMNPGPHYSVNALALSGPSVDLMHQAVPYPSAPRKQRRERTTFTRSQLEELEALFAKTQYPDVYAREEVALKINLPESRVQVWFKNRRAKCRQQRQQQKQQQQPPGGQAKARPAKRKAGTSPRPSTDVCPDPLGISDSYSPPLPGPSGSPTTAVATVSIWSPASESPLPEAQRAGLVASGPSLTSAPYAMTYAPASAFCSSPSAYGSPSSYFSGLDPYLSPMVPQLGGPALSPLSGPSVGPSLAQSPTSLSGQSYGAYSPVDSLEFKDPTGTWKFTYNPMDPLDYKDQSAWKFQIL
# Chain of SPIB (Q01892 whole entry): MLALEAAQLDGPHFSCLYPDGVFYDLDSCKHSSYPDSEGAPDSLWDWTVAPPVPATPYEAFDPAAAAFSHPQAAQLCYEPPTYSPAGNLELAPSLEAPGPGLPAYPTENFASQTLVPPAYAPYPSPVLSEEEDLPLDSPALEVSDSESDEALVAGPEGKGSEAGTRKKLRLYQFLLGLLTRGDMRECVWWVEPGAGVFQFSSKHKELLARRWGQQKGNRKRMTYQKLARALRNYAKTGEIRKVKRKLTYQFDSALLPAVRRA
# Chain of ETV1 (P50549 whole entry): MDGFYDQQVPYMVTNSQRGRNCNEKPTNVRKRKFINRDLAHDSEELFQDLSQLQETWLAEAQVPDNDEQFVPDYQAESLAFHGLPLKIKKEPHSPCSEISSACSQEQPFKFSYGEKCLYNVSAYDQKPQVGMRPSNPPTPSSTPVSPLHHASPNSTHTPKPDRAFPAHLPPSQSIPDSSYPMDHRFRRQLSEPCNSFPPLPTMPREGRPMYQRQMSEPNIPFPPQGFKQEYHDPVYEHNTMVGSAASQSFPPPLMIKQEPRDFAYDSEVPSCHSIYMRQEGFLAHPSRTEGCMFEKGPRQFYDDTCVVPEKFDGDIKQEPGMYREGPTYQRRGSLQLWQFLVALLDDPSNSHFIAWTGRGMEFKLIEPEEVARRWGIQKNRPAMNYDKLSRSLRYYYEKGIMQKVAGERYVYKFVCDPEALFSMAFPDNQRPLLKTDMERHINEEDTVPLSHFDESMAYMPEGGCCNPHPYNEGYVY
# Chain of ELF4 (Q99607 whole entry): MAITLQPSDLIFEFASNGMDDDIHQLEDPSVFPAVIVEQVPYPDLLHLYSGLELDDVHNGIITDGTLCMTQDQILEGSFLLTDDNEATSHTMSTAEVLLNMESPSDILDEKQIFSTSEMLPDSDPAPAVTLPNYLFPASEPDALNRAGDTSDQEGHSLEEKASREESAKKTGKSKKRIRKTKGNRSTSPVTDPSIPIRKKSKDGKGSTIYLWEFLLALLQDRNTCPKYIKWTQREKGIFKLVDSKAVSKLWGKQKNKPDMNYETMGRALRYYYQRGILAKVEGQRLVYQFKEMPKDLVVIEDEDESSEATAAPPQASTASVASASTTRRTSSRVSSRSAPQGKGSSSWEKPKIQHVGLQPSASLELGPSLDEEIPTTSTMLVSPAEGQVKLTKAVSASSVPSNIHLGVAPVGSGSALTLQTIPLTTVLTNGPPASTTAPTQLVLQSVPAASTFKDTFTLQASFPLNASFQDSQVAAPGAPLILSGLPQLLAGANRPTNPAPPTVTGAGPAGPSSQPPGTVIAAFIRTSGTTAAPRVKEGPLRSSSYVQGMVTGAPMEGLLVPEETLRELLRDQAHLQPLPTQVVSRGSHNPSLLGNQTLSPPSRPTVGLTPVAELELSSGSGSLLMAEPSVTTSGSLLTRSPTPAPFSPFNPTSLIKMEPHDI
# Chain of HSF1 (Q00613 whole entry): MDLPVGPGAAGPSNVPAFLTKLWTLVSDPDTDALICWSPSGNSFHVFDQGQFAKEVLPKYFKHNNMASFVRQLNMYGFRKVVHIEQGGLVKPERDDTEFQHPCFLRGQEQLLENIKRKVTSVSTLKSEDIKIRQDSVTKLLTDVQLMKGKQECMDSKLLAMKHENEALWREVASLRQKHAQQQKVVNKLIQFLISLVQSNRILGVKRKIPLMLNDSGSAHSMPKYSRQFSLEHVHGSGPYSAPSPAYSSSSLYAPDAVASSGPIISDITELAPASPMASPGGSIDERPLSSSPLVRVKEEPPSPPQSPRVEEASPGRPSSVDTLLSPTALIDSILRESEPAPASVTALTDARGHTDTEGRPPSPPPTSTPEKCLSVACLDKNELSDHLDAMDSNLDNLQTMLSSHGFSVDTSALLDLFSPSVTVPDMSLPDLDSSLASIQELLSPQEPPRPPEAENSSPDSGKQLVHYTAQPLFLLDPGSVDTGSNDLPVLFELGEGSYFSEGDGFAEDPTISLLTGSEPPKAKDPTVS
sequence,measurement,setting,value
CCGATC,binding signal,FLI1,"1.38 fold enrichment (6-mer frequency, TF over GST control)"
same,binding signal,ELK1,"1.25 fold enrichment (6-mer frequency, TF over GST control)"
same,binding signal,GABPA,"1.21 fold enrichment (6-mer frequency, TF over GST control)"
same,binding signal,ERG,"1.24 fold enrichment (6-mer frequency, TF over GST control)"
same,binding signal,ELF1,"1.28 fold enrichment (6-mer frequency, TF over GST control)"
same,binding signal,EHF,"1.24 fold enrichment (6-mer frequency, TF over GST control)"
same,binding signal,SPI1,"1.18 fold enrichment (6-mer frequency, TF over GST control)"
same,binding signal,SPIB,"1.17 fold enrichment (6-mer frequency, TF over GST control)"
same,binding signal,ELK3,"1.17 fold enrichment (6-mer frequency, TF over GST control)"
same,binding signal,FEV,"1.24 fold enrichment (6-mer frequency, TF over GST control)"
same,binding signal,ETV5,"1.25 fold enrichment (6-mer frequency, TF over GST control)"
same,binding signal,HSF1,"1.23 fold enrichment (6-mer frequency, TF over GST control)"
same,binding signal,SPIC,"1.27 fold enrichment (6-mer frequency, TF over GST control)"
same,binding signal,ELF4,"1.2 fold enrichment (6-mer frequency, TF over GST control)"
same,binding signal,ELK4,"1.13 fold enrichment (6-mer frequency, TF over GST control)"
same,binding signal,ETV2,"1.19 fold enrichment (6-mer frequency, TF over GST control)"
same,binding signal,ELF3,"1.4 fold enrichment (6-mer frequency, TF over GST control)"
same,binding signal,CRX,"1.36 fold enrichment (6-mer frequency, TF over GST control)"
same,binding signal,ETV1,"1.12 fold enrichment (6-mer frequency, TF over GST control)"
